The values that follow come from the supplement of paper PMC8975748.

Structures are written as SMILES. Counter-ions that a name gives are not always drawn. ± gives the standard deviation of the averaged measurements.

Assay [1] concerns Saccharomyces cerevisiae BY4741 SeMeCo community. Briefly: mean cell size (pixel area) (pixels); higher = larger cells. Conditions: 10 µM; 24 h; SM minimal medium. Summed up:
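In this assay, mean cell pixel area per well was obtained from automated confocal images of paraformaldehyde-fixed yeast analysed in Harmony. The cells were a Saccharomyces cerevisiae BY4741 community with four plasmids, each complementing one auxotrophy and carrying a fluorescent marker, grown for 24 h in SM medium with drug at a final 10 µM in 384-well plates. Values are averaged across 3 replicates. Same SeMeCo high-content imaging drug screen: Selleck FDA-approved drugs at 10 µM, 24 h in SM medium, 384-well plates, 3 replicates.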

Assay [2] has the same test system. Briefly: z-score of prototroph abundance vs DMSO median; higher = larger share of this subpopulation than in DMSO controls. As to conditions: 10 µM; 24 h; SM minimal medium; subpopulation (auxotrophy): Prototroph. Summed up:
(§1)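 Subpopulation abundance was reported as a z-score against the median of vehicle wells. The Saccharomyces cerevisiae BY4741 community, carrying four plasmids that each restored one auxotrophy and encoded a distinct fluorescent protein, was grown 24 h in minimal SM medium in 384-well plates holding library drugs at 10 µM final. Cells were paraformaldehyde-fixed and imaged by automated confocal microscopy, with single-auxotroph fluorescent strains used for thresholds and autofluorescence correction.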

Assay [3] shares this test system. Briefly: z-score of subpopulation abundance vs DMSO median, subpopulation auxotrophic for M; higher = larger share of this subpopulation than in DMSO controls. Conditions: 10 µM; 24 h; SM minimal medium; subpopulation (auxotrophy): M. In short, it runs like this:
as §1

For assay [4] the test system is unchanged. Briefly: z-score of subpopulation abundance vs DMSO median, subpopulation auxotrophic for L; higher = larger share of this subpopulation than in DMSO controls. As to conditions: 10 µM; 24 h; SM minimal medium; subpopulation (auxotrophy): L. In short, it runs like this: as §1
Assay [5] has the same test system. Briefly: z-score of subpopulation abundance vs DMSO median, subpopulation auxotrophic for H; higher = larger share of this subpopulation than in DMSO controls. Conditions: 10 µM; 24 h; SM minimal medium; subpopulation (auxotrophy): H. Summed up: as §1
For assay [6] the test system is unchanged. Briefly: z-score of subpopulation abundance vs DMSO median, subpopulation auxotrophic for LU; higher = larger share of this subpopulation than in DMSO controls. As to conditions: 10 µM; 24 h; SM minimal medium; subpopulation (auxotrophy): LU. In short, it runs like this:
as §1

For assay [7] the test system is unchanged. Briefly: z-score of subpopulation abundance vs DMSO median, subpopulation auxotrophic for LM; higher = larger share of this subpopulation than in DMSO controls. As to conditions: 10 µM; 24 h; SM minimal medium; subpopulation (auxotrophy): LM. Summed up:
as §1

Assay [8] has the same test system. Briefly: z-score of subpopulation abundance vs DMSO median, subpopulation auxotrophic for HM; higher = larger share of this subpopulation than in DMSO controls. Conditions: 10 µM; 24 h; SM minimal medium; subpopulation (auxotrophy): HM. In short, it runs like this: as §1
Assay [9] has the same test system. Briefly: z-score of subpopulation abundance vs DMSO median, subpopulation auxotrophic for HU; higher = larger share of this subpopulation than in DMSO controls. Conditions: 10 µM; 24 h; SM minimal medium; subpopulation (auxotrophy): HU. In short, it runs like this: as §1
The test system is the same in assay [10]. Briefly: z-score of subpopulation abundance vs DMSO median, subpopulation auxotrophic for UM; higher = larger share of this subpopulation than in DMSO controls. As to conditions: 10 µM; 24 h; SM minimal medium; subpopulation (auxotrophy): UM. In short, it runs like this:
as §1

For assay [11] the test system is unchanged. Briefly: z-score of subpopulation abundance vs DMSO median, subpopulation auxotrophic for HL; higher = larger share of this subpopulation than in DMSO controls. As to conditions: 10 µM; 24 h; SM minimal medium; subpopulation (auxotrophy): HL. Summed up:
as §1

The test system is the same in assay [12]. Briefly: z-score of subpopulation abundance vs DMSO median, subpopulation auxotrophic for HLU; higher = larger share of this subpopulation than in DMSO controls. Conditions: 10 µM; 24 h; SM minimal medium; subpopulation (auxotrophy): HLU. Summed up: as §1
Assay [13] has the same test system. Briefly: z-score of subpopulation abundance vs DMSO median, subpopulation auxotrophic for HLM; higher = larger share of this subpopulation than in DMSO controls. Conditions: 10 µM; 24 h; SM minimal medium; subpopulation (auxotrophy): HLM. In short, it runs like this:
as §1

The test system is the same in assay [14]. Briefly: z-score of subpopulation abundance vs DMSO median, subpopulation auxotrophic for LUM; higher = larger share of this subpopulation than in DMSO controls. Conditions: 10 µM; 24 h; SM minimal medium; subpopulation (auxotrophy): LUM. Summed up:
as §1

Assay [15] has the same test system. Briefly: z-score of subpopulation abundance vs DMSO median, subpopulation auxotrophic for HLUM; higher = larger share of this subpopulation than in DMSO controls. Conditions: 10 µM; 24 h; SM minimal medium; subpopulation (auxotrophy): HLUM. Summed up:
as §1

Assay [16] has the same test system. Briefly: z-score of subpopulation abundance vs DMSO median, subpopulation auxotrophic for U; higher = larger share of this subpopulation than in DMSO controls. As to conditions: 10 µM; 24 h; SM minimal medium; subpopulation (auxotrophy): U. Summed up: as §1

As to `O=C(O)C[C@H](O)C[C@H](O)/C=C/c1c(C2CC2)nc2ccccc2c1-c1ccc(F)cc1` [Pitavastatin Calcium], the mean cell size in assay [1] was 12 ± 0.2. The “z-score of prototroph abundance” value in assay [2] is -2.8. For the same compound, the “z-score of subpopulation abundance” value in assay [3] is 1; in [4], 0.86; in assay [5], 1.86; in assay [6], 1.45; in [7] it was -0.2; in assay [8], 4.05. Also, the “z-score of subpopulation abundance” value in [9] came to 2.66; in [10] it was 1.84; in assay [11], 1.83; in assay [12], 1.38; in assay [13], 2.39; in assay [14], 1.38. In addition, the “z-score of subpopulation abundance” value in assay [15] was 1.55.
Turning to `CN[C@@H]1[C@@H](O)[C@@H](O[C@@H]2[C@@H](O)[C@H](O[C@H]3O[C@H](CN)[C@@H](O)[C@H](O)[C@H]3O)[C@@H](N)C[C@H]2NC(=O)[C@@H](O)CN)OC[C@]1(C)O` [Isepamicin Sulphate], the mean cell size in assay [1] amounted to 12.1 ± 0.21. The “z-score of subpopulation abundance” value in [3] is 0; in assay [4], -1.49; in assay [16] it was 1.4; in assay [5], -0.38; in [6], -0.44; in assay [7] it was -0.22. Besides, the “z-score of subpopulation abundance” value is -0.49 in assay [8]; 1.15 in assay [9]; 1.19 in [10]; -0.42 in assay [12]; -0.7 in [13]; 0.03 in assay [14]. Moreover, the “z-score of subpopulation abundance” value in [15] was -0.09.
As for `N[C@@H]1CONC1=O` [D-Cycloserine], the mean cell size in assay [1] came to 11.8 ± 0.15. Also, in assay [2], the “z-score of prototroph abundance” value was -0.18. In addition, the “z-score of subpopulation abundance” value in assay [3] was -0.07; in assay [4], 1.05; in [16], -1; in [5] it was 1.3; in assay [6], -0.16; in assay [7], 0.54. The “z-score of subpopulation abundance” value in assay [9] was -0.43; in assay [10] it was -0.3; in assay [11], 0.99; in [12], 0.51; in assay [13] it was 0.38; in assay [14], 0.83. In addition, the “z-score of subpopulation abundance” value in assay [15] came out at 0.69.
`CO/N=C(\C(=O)N[C@@H]1C(=O)N2C(C(=O)O)=C(CSC(=O)c3ccco3)CS[C@H]12)c1csc(N)n1` [Ceftiofur HCl]: the mean cell size in [1] amounted to 12.54 ± 0.051. Also, the “z-score of subpopulation abundance” value in assay [3] is -0.14; in assay [4] it was -0.69; in assay [6] it was 1; in assay [7] it was -0.53; in assay [8] it was 0.46; in [9], 0.85. Further, the “z-score of subpopulation abundance” value in assay [10] is 1.05; in [12] it was 0.02; in [13] it was 0.11; in assay [14], -0.05; in assay [15] it was 0.19.
`COc1ccnc(C[S+]([O-])c2nc3cc(OC(F)F)ccc3[nH]2)c1OC` (configuration not stated) [Pantoprazole sodium] gave a mean cell size in assay [1] of 12.5 ± 0.28. Also, in assay [2], the “z-score of prototroph abundance” value was -0.43. The “z-score of subpopulation abundance” value in assay [3] was 0.43; in assay [4], -0.4; in assay [16], -0.3; in assay [5], 0.86; in assay [6], -0.65; in [7] it was 0. The “z-score of subpopulation abundance” value in assay [8] is 0.29; in assay [9], 0.06; in [10], 0.55; in assay [11], -0.43; in assay [12], -0.16; in assay [13], -0.85. The “z-score of subpopulation abundance” value was 0 in assay [14] and -0.49 in [15].
`CO[C@H]1C[C@@H]2CC[C@@H](C)[C@@](O)(O2)C(=O)C(=O)N2CCCC[C@H]2C(=O)O[C@H]([C@H](C)C[C@@H]2CC[C@@H](OC(=O)C(C)(CO)CO)[C@H](OC)C2)CC(=O)[C@H](C)/C=C(\C)[C@@H](O)[C@@H](OC)C(=O)[C@H](C)C[C@H](C)/C=C/C=C/C=C/1C` came in with a mean cell size in [1] of 14.17 ± 0.036. Also, in [2], the “z-score of prototroph abundance” value is -18.4. Further, the “z-score of subpopulation abundance” value was -1.76 in assay [3]; -0.9 in assay [4]; 3.43 in assay [16]; 13.5 in [5]; 4.31 in [6]; 5.51 in assay [7]. The “z-score of subpopulation abundance” value in [8] turned out to be 23.9; in assay [9], 28; in [10], 11.2; in assay [11], 15.9; in assay [12] it was 28; in [13] it was 21.4. Further, the “z-score of subpopulation abundance” value in assay [14] was determined as 14.2; in [15], 31.6.
Compound `CCC1(C)CC(=O)NC1=O` (configuration not stated) [Ethosuximide] yielded a mean cell size in assay [1] of 12.6 ± 0.19. Further, the “z-score of prototroph abundance” value in [2] was -0.06. Besides, the “z-score of subpopulation abundance” value is -0.27 in [3]; 0.6 in [4]; -0.94 in assay [5]; 0.79 in [6]; -0.21 in assay [7]; -0.5 in assay [8]. The “z-score of subpopulation abundance” value is -0.46 in assay [9]; -0.4 in [10]; -0.1 in assay [12]; 0.8 in assay [13]; 1.11 in assay [14]; 0.48 in [15].
